Where “and” joins values, the source holds several entries; their conditions need not be identical. Equal entries are not always repeated. Calls of active or inactive are those of the source. How the source made its calls: active means hit-call score of the fitted dose curve at least 0.9, where 1 is the maximum; inactive means score below 0.9.
These compounds were tested on Monocyte Chemoattractant Protein-1 (MCP1), CCL2 (gene 6347) (assay: BSK_4H_MCP1: BioMAP Diversity Plus: 4H Assay for Monocyte Chemoattractant Protein-1 (MCP1) Biomarker Activity (AID 2283018)). Conditions: primary human endothelial cells (HUVEC); actives raise or lower the signal.
Procedure, shortened: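 Endothelial cells from umbilical vein were treated with test chemical, then after 24 h MCP-1 levels were quantified by ELISA; endpoint values came from bidirectional fitting with DMSO as baseline of activity.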

SMILES | outcome | AC50
OCC(O)CC(F)(F)C(F)(F)C(F)(F)C(F)(F)C(F)(F)C(F)(F)C(F)(F)C(F)(F)F (stereo not drawn) | inactive | 
C=CC(=O)OCC(F)(F)C(F)(F)C(F)(F)C(F)(F)C(F)(F)C(F)(F)C(F)(F)C(F)F | inactive | 
NS(=O)(=O)C(F)(F)C(F)(F)C(F)(F)C(F)(F)C(F)(F)C(F)(F)F | inactive | 
NC(=O)C(F)(F)C(F)(F)C(F)(F)C(F)F | inactive | 
O=S(=O)(OCC(F)(F)F)C(F)(F)C(F)(F)C(F)(F)C(F)(F)F | inactive | 
C[C@]12CC[C@H]3C(=CCc4cc(O)ccc43)[C@@H]1CCC2=O | inactive | 
CO[Si](C)(CCC(F)(F)C(F)(F)C(F)(F)C(F)(F)C(F)(F)C(F)(F)F)OC | inactive | 
NCC(F)(F)C(F)(F)C(F)(F)C(F)(F)C(F)(F)C(F)(F)F | inactive | 
CNS(=O)(=O)C(F)(F)C(F)(F)C(F)(F)C(F)(F)C(F)(F)C(F)(F)C(F)(F)C(F)(F)F | inactive | 
NC(=O)C(F)(F)C(F)(F)C(F)(F)C(F)(F)C(N)=O | inactive | 
Cc1ccc(O)c(-n2nc3ccccc3n2)c1 | inactive | 
O=C=Nc1cccc2c(N=C=O)cccc12 |  | 0.502 µM (active)
CCN(CC)c1ccc(C=O)cc1 | inactive | 
O=C(O)CCC(F)(F)C(F)(F)C(F)(F)F | inactive | 

These compounds were tested on Human Leukocyte Antigen - DR isotype (HLADR), HLA-DRA (gene 3122) (assay: BSK_3C_HLADR: BioMAP Diversity Plus: 3C Assay for Human Leukocyte Antigen - DR isotype (HLADR) Biomarker Activity (AID 2283019;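 on outcome: ELISA of cell-surface HLA-DR on HUVEC 24 h after dosing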)). Conditions: primary human endothelial cells (HUVEC); actives raise or lower the signal.
Procedure, shortened: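 Bidirectional fitting against DMSO was applied to the HLA-DR ELISA signal from human umbilical vein endothelial cells, 24 h post-dose. Cytotoxicity came from parallel SRB total-protein staining; 3C proliferation was counted by SRB at 48 h.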

SMILES | outcome | AC50
OCC(O)CC(F)(F)C(F)(F)C(F)(F)C(F)(F)C(F)(F)C(F)(F)C(F)(F)C(F)(F)F (stereo not drawn) | inactive | 
C=CC(=O)OCC(F)(F)C(F)(F)C(F)(F)C(F)(F)C(F)(F)C(F)(F)C(F)(F)C(F)F | inactive | 
NS(=O)(=O)C(F)(F)C(F)(F)C(F)(F)C(F)(F)C(F)(F)C(F)(F)F |  | 22.6 µM (active) and 24.2 µM (active)
NC(=O)C(F)(F)C(F)(F)C(F)(F)C(F)F | inactive | 
O=S(=O)(OCC(F)(F)F)C(F)(F)C(F)(F)C(F)(F)C(F)(F)F | inactive | 
C[C@]12CC[C@H]3C(=CCc4cc(O)ccc43)[C@@H]1CCC2=O |  | 20 µM (active)
CO[Si](C)(CCC(F)(F)C(F)(F)C(F)(F)C(F)(F)C(F)(F)C(F)(F)F)OC | inactive | 
NCC(F)(F)C(F)(F)C(F)(F)C(F)(F)C(F)(F)C(F)(F)F | inactive | 
CNS(=O)(=O)C(F)(F)C(F)(F)C(F)(F)C(F)(F)C(F)(F)C(F)(F)C(F)(F)C(F)(F)F |  | 6.3 µM (active) and 8.04 µM (active)
NC(=O)C(F)(F)C(F)(F)C(F)(F)C(F)(F)C(N)=O | inactive | 
Cc1ccc(O)c(-n2nc3ccccc3n2)c1 | inactive | 
O=C=Nc1cccc2c(N=C=O)cccc12 | inactive | 
CCN(CC)c1ccc(C=O)cc1 | inactive | 
O=C(O)CCC(F)(F)C(F)(F)C(F)(F)F | inactive | 
